In publication PMC5540273 (PLoS ONE, 2017):

Key:
Conditions in all cases: concentration: 1 μM, replicates: in singlicate; n = 1
PIK3CG = system: PIK3CG
PIK4CB = system: T1, PIK4CB
T1 construct: gene PI4KB

PIKFYVE = system: PIKFYVE
PIM1 = system: PIM1
PIM2 = system: PIM2
PIM3 = system: PIM3
PIP5K1A = system: PIP5K1A
PIP5K1C = system: PIP5K1C
PIP5K2B = system: PIP5K2B
PIP5K2C = system: T2, PIP5K2C
T2 construct: gene PIP4K2C

PKAC-alpha = system: T3, PKAC-alpha
T3 construct: gene PRKACA

PKAC-beta = system: T4, PKAC-beta
T4 construct: gene PRKACB

PKMYT1 = system: PKMYT1
PKN1 = system: PKN1
PKN2 = system: PKN2
PLK1 = system: PLK1
PLK2 = system: PLK2
PLK3 = system: PLK3
PLK4 = system: PLK4
PRKCD = system: PRKCD
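Note: KINOMEscan kinase panel screen.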

| SMILES | %Inh (PIK3CG) | %Inh (PIK4CB) | %Inh (PIKFYVE) | %Inh (PIM1) | %Inh (PIM2) | %Inh (PIM3) | %Inh (PIP5K1A) | %Inh (PIP5K1C) | %Inh (PIP5K2B) | %Inh (PIP5K2C) | %Inh (PKAC-alpha) | %Inh (PKAC-beta) | %Inh (PKMYT1) | %Inh (PKN1) | %Inh (PKN2) | %Inh (PLK1) | %Inh (PLK2) | %Inh (PLK3) | %Inh (PLK4) | %Inh (PRKCD) |
| --- | --- | --- | --- | --- | --- | --- | --- | --- | --- | --- | --- | --- | --- | --- | --- | --- | --- | --- | --- | --- |
| Cc1cccc(-c2cc(-c3c[nH]nc3-c3ccccn3)ccn2)c1 [GW679395] | 0% | 0% | 0% | 20% | 0% | 0% | 35% | 54% | 0% | 39% | 0% | 0% | 1% | 0% | 0% | 0% | 0% | 0% | 0% | 0% |
| COC(=O)c1c(-c2ccccc2)c2cc(C)ccc2c(=O)n1Cc1ccccc1 | 0% | 0% | 0% | 2% | 0% | 0% | 13% | 20% | 5% | 1% | 0% | 0% | 13% | 0% | 0% | 0% | 0% | 0% | 0% | 3% |
| COc1cc(Nc2nccc(N3CCC(NC(=O)C4COc5ccccc5O4)C3)n2)cc(OC)c1OC (stereo not drawn) [GSK1379761] | 0% | 0% | 21% | 0% | 0% | 0% | 51% | 0% | 6% | 89% | 4% | 0% | 5% | 0% | 7% | 13% | 0% | 0% | 9% | 18% |
| CCC(=O)c1c(-c2ccccc2)c2cc(Cl)ccc2c(=O)n1Cc1cc(S(C)(=O)=O)n(CCC(C)(C)O)n1 | 17% | 0% | 0% | 15% | 2% | 16% | 0% | 0% | 20% | 0% | 0% | 0% | 0% | 0% | 0% | 0% | 0% | 8% | 24% | 0% |
| COc1cc(Nc2nccc(N3CCC(NC(=O)C(C)c4ccc(Cl)cc4)C3)n2)cc(OC)c1OC (stereo not drawn) [GSK1379757] | 2% | 0% | 0% | 0% | 0% | 0% | 42% | 35% | 3% | 79% | 0% | 0% | 0% | 19% | 0% | 0% | 0% | 0% | 0% | 0% |
| Nc1ncnc2c1ncn2-c1ccc(Cl)cc1 [AH2635] | 47% | 0% | 0% | 0% | 0% | 0% | 17% | 57% | 10% | 23% | 0% | 0% | 0% | 0% | 0% | 0% | 0% | 0% | 0% | 3% |
| CCCC(=O)Nc1n[nH]c2ncc(-c3cccc4ccccc34)cc12 [SB-642057] | 10% | 39% | 0% | 10% | 0% | 2% | 0% | 34% | 0% | 13% | 0% | 0% | 22% | 19% | 0% | 0% | 0% | 1% | 13% | 0% |
| COc1ccc(-c2cc3c(C)nc(N)nc3n([C@H]3CC[C@H](OCCO)CC3)c2=O)cn1 | – | 96.1% | 11% | 0% | 44% | 0% | 0% | 1% | 2% | 9% | 3% | 0% | 0% | 5% | 0% | 0% | 0% | 0% | 1% | 2% |
| COc1ccc(-n2cnc3c(N)ncnc32)cc1 [SKF-97236] | 51% | 23% | 0% | 19% | 0% | 0% | 0% | 33% | 6% | 6% | 0% | 19% | 17% | 46% | 0% | 18% | 3% | 2% | 1% | 9% |
| Cc1c(Cn2c(C)nn3c(=O)cc(N4CCO[C@H](C)C4)nc23)cccc1C(F)(F)F [GSK2373690] | 21% | 0% | 0% | 0% | 0% | 0% | 0% | 13% | 12% | 9% | 0% | 11% | 11% | 0% | 0% | 0% | 0% | 0% | 0% | 0% |
| CC(C)(C)c1ccc(C(=O)Nc2cn3cc(-c4ccccc4)ccc3n2)cc1 | 0% | 0% | 27% | 30% | 0% | 19% | 0% | 32% | 6% | 54% | 0% | 7% | 0% | 0% | 16% | 0% | 0% | 13% | 40% | 0% |
| COc1cccc(C2=C(Nc3cccc(C(=O)O)c3)C(=O)NC2=O)c1 [SB-390770] | 5% | 0% | 0% | 0% | 0% | 0% | 5% | 56% | 4% | 23% | 0% | 0% | 11% | 22% | 0% | 6% | 0% | 0% | 10% | 29% |
| CN(C)c1cc(-c2ccc3c(N)n[nH]c3c2)nc(N)n1 [GSK2219329] | 0% | 0% | 0% | 14% | 0% | 0% | 0% | 19% | 0% | 0% | 32% | 0% | 0% | 0% | 0% | 0% | 0% | 0% | 0% | 0% |
| COc1ccc(CNC(=O)NC2CCN(c3ccnc(Nc4ccc(F)cc4)n3)C2)cc1 (stereo not drawn) [GSK1379706] | 7% | 17% | 0% | 12% | 0% | 0% | 44% | 63% | 20% | 54% | 0% | 0% | 10% | 14% | 0% | 10% | 0% | 0% | 19% | 0% |
